Laboratory results: PubChem BioAssay (NCATS)
Records with an inconclusive call do not appear. Calls of active or inactive are those of the source. Calls follow the shape of the dose curve; as a rule, active = well fitted inhibition curve with a large enough effect; inconclusive = small, poorly fitted or top-dose-only effect; inactive = no such curve, though single readings can be large or run the other way.

Target: Tyrosine-protein kinase Yes (Homo sapiens) (UniProt P07947)
Assay: qHTS for small molecule inhibitors of Yes1 kinase: Primary Screen (AID 686947); also: nearly all actives have a fitted effect of over 60% in size;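 as to activity change, negative = inhibition: plate controls were DMSO with enzyme for no effect and no-enzyme DMSO wells for full effect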
Settings: Yes1 kinase biochemical qHTS inhibition; series mostly up to 76.9 µM; activity change, negative = inhibition: at the top concentration
In short: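 In this qHTS format, inhibition is expressed relative to DMSO controls with enzyme (maximum) and without enzyme (minimum). The 60 min room-temperature reaction uses 0.1 mM ATP, with ADP detected by luminescence.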
Potency is read from the fitted curve at half-maximal effect.

Chain of Tyrosine-protein kinase Yes (Homo sapiens) (P07947 whole entry, looked up): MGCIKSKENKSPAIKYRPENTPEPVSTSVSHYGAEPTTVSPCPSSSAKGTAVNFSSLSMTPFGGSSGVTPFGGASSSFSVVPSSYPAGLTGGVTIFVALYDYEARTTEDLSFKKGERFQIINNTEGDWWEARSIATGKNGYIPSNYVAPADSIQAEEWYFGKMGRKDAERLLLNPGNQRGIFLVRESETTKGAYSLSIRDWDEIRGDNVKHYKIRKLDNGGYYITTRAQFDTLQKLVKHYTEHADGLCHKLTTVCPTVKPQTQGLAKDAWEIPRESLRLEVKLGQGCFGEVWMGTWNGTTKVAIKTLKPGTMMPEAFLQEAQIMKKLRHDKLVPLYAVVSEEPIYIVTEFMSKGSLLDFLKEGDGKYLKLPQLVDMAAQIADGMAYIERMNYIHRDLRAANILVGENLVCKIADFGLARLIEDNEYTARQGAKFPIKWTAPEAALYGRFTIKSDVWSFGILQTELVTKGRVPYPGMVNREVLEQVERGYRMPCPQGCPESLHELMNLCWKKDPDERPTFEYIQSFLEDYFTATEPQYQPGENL

Q: `CC1=C(C(=O)Nc2ccc3[nH]ncc3c2)C(c2ccc3ccccc3c2)CC(=O)N1` (centres undefined) was tested. Which Potency did it give?
A: The Potency was 582 nM (active).

Q: `CCOc1nccc2c1nc(-c1nonc1N)n2CC` was tested. Which “activity change, negative = inhibition” value did it give?
A: Its value is 28.2% (inactive).

Q: Which “activity change, negative = inhibition” value does the source give for `Fc1ccc(-c2ncn(C3CCNCC3)c2-c2ccnc(Oc3ccc(F)c(F)c3)n2)cc1` here?
A: Its value is 7.18% (inactive).

Q: How did the Potency turn out when `c1ccc(COc2ccc(Nc3ncnc4ccc(-c5ccco5)cc34)cc2)cc1` was run?
A: The Potency was 3680 nM (active).

Q: How did the Potency turn out when `CC1=C(C(=O)Nc2ccc3[nH]ncc3c2)C(c2ccc(Cl)c(Cl)c2)CC(=O)N1` (centres undefined) was run?
A: Its Potency is 2920 nM (active).

Q: Which “activity change, negative = inhibition” value does the source give for `Fc1cccc(COc2ccc(Nc3ncncc3C#Cc3ccccc3)cc2Cl)c1` here?
A: Its value is -16.3% (inactive).

Q: With `CC(C)(CO)CNC(=O)c1ccc2[nH]c(O)c(N=Nc3ccc(S(N)(=O)=O)cc3)c2c1` as the compound, how does the Potency read?
A: Its Potency is 2320 nM (active).

Q: With `COc1cc2c(cc1Nc1nc(Nc3ccsc3C(N)=O)c3cc[nH]c3n1)N(C(=O)CN(C)C)CCC2` as the compound, how does the “activity change, negative = inhibition” value read?
A: The value was -14.5% (inactive).

Q: Which Potency does the source give for `COc1cccc(-n2ncc3c(NN=Cc4cccc(F)c4)ncnc32)c1` here?
A: The Potency was 146 nM (active).

Q: With `CCS(=O)(=O)c1ccc(OC)c(Nc2ncc(-c3cccc(F)c3)o2)c1` as the compound, how does the Potency read?
A: Its Potency is 146 nM (active).

Q: How did the Potency turn out when `COc1ccc(-c2nn3ncccc3c2-c2ccnc(Nc3cccc(C(F)(F)F)c3)n2)cc1` was run?
A: Its Potency is 582 nM (active).

Q: `COc1c(C(N)=O)cc(-c2ccc(Cl)cc2)cc1-c1ccc(S(N)(=O)=O)cc1` was tested. Which Potency did it give?
A: Its Potency is 10400 nM (active).

Q: `CS(=O)(=O)CCNCc1ccc(-c2ccc3ncnc(Nc4ccc(OCc5ccccc5)cc4)c3c2)o1` was tested. Which Potency did it give?
A: The Potency was 463 nM (active).

Q: `Fc1ccc(Nc2nccc(-c3c(-c4ccc(C(F)(F)F)cc4)nn4ncccc34)n2)cc1F` was tested. Which “activity change, negative = inhibition” value did it give?
A: Its value is -15% (inactive).
